Bioassay records (PubChem BioAssay)
KB-3-1 cytotox – qHTS assay for MDR1-selective chemotherapeutics: Primary screen using the parental adenocarcinoma cell KB-3-1. KB-3-1 viability, CellTiter-Glo ATP luminescence, 72 h. Potency, µM (top dose mostly 46.1 µM), usual class: cytotoxic. hit rate 1.4% among 400,000; note: nearly all actives have a fitted effect of over 60% in size
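Cells are dispensed, compounds pinned in, plates held at 37 °C for 72 h, then CellTiter-Glo is added and luminescence read after 10 minutes. Cell line: parental KB-3-1 in phenol-red-free DMEM, 10% FBS.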
KB-V1 cytotox – qHTS assay for MDR1-selective chemotherapeutics: Primary screen using the drug-selected MDR subline cells KB-V1; hit rate 3.4% among 400,000; KB-V1 MDR cells viability, CellTiter-Glo, 72 h; AID 1347076, 2019; Potency, µM (highest dose often 46.1 µM), hits mostly cytotoxic; note: nearly all actives have a fitted effect of over 60% in size
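Compound-treated KB-V1 multidrug-resistant cells, 72 h, 37 degrees C; viability by CellTiter-Glo. Fitted qHTS curves give the values.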
HT1080 IDH1KD tx – qHTS for induction of synthetic lethality in tumor cells producing 2HG: qHTS for the HT-1080-IDH1KD cell line | Potency, µM (titrated, usually from 46.1 µM), without a hit: at the top dose activity, negative = toxicity, actives largely listed as cytotoxic | HT-1080 IDH1 knockdown viability, ATP luminescence, 48 h | AID 686971, 2013 | hit rate 2% among 360,000;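 note: 0% = DMSO wells and -100% = cell-free medium wells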
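Luminescent ATP read-out (CellTiter-Glo, 10 min at room temperature) after 48 h compound exposure at 37 °C gave viability of IDH1-knockdown HT-1080 cells. Activity was normalised to DMSO and cell-free wells, then fitted as concentration-response curves.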
HT1080-NT tox – qHTS for induction of synthetic lethality in tumor cells producing 2HG: qHTS for the HT-1080-NT fibrosarcoma cell line | hit rate 1.6% among 360,000 | Potency, µM (titrated, usually from 46.1 µM), for inactives: top-dose activity, negative = less viability, most hits filed as cytotoxic | HT-1080-NT fibrosarcoma viability, CellTiter-Glo ATP luminescence, 48 h;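 note: NT is the 2HG producing partner of a matched IDH1 knockdown line; 0% = DMSO-treated cells and -100% = media-only wells without cells; nearly all actives have a fitted effect of over 55% in size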
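Read-out is CellTiter-Glo luminescence after 10 minutes at room temperature, following 48 hours' compound treatment of HT-1080-NT cells (750 cells/well, RPMI, 5% FBS, 37 degrees C).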
* marks the source's active call; other numbers are inactive results; i = inactive; ? = inconclusive; / = no result given. A selection: hits, their analogues and other compounds. The true share with any hit is near 5.7%. Calls come from the whole dose curve; as a rule, active = well fitted curve in the direction sought with a large enough effect; inconclusive = small, poorly fitted or top-dose-only effect, or another doubt; inactive = no such curve, though single readings can be large; an effect the other way counts as inactive or inconclusive. Unless noted, % is set by controls: 0 for no effect and ±100 for the full control effect; potency is the fitted concentration of half-maximal effect.

SMILES	KB-3-1 cytotox	KB-V1 cytotox	HT1080 IDH1KD tx	HT1080-NT tox
N#Cc1ccccc1Sc1ccccc1N	i	i	-24%	10%
CCc1ccc(C=O)cc1	i	i	/	/
COc1ccc(Nc2ncc(C(=O)Nc3ccc(F)cc3F)c3ccccc23)cc1	i	?	/	/
CCN(CC)c1ccc(NC(=O)C(Cc2ccccc2)NS(=O)(=O)c2ccc(Br)s2)c(C)c1 (configuration not stated)	i	i	/	/
COc1ccc(CCN2C(=O)CSC2=S)cc1OC	6.5µM*	5.8µM*	23µM*	?
Cc1c(NC(=O)c2ccc(-c3cccc([N+](=O)[O-])c3)o2)cccc1-c1nc2cc(Cl)ccc2o1	i	i	/	/
CCc1ccc(C(=O)CSc2nc3cc(S(=O)(=O)N4CCOCC4)ccc3n2CC)cc1	i	21µM*	-2%	1%
CC(=O)Nc1ccccc1NS(=O)(=O)c1ccc(Cl)cc1	?	13µM*	?	-6%
CCCC(C)C(=O)Nc1nc(C)c(-c2csc(Nc3ccc(Cl)cc3)n2)s1 (configuration not stated)	8.2µM*	i	-8%	0%
Clc1ccc(-n2ncc3c(NCC4CCCO4)ncnc32)cc1 (configuration not stated)	23µM*	12µM*	?	?
O=C(Nc1ncc(S(=O)(=O)c2ccc([N+](=O)[O-])cc2)s1)c1cccnc1	i	i	23µM*	?
COc1cc(/C=N/NC(=S)Nc2cccc(Cl)c2C)ccc1OCC(=O)N1CC(C)OC(C)C1 (configuration not stated)	i	4.6µM*	-16%	-1%
COc1cccc(CC2(CO)CCN(Cc3cnc(N4CCOCC4)s3)CC2)c1	i	i	-8%	4%
COc1ccc(CC(=O)Nc2ccc(S(=O)(=O)NC(C)C)cc2)cc1	i	16µM*	-19%	-4%
Cc1cc(OCC(O)CN2CCN(c3ccccn3)CC2)cc(C)c1Cl (configuration not stated)	i	i	?	16µM*
Cc1ccc(OCCNS(=O)(=O)c2ccc(N3CCCC3=O)cc2)cc1C	?	16µM*	-2%	?
O=C(NCc1cccnc1)C(=O)NCC(c1ccco1)N1CCOCC1 (configuration not stated)	i	i	11%	18%
O=C(NCC1CCN(Cc2ccc(Cl)cc2)CC1)C1CCCN(c2ncnc3c2nc2n3CCCCC2)C1 (configuration not stated)	i	i	0%	-4%
O=C(c1cccc(Cl)c1)N1CCN(C(=O)c2ccccc2F)CC1	i	i	16%	25%
COc1c(F)cc2[nH]c3c(c2c1F)CCNC3=O	i	?	/	/
COc1ccc(S(=O)(=O)N2CCCCC2)cc1NC(=O)c1ccc([N+](=O)[O-])o1	18µM*	i	-6%	7%
CCc1nc2ccc(C(=O)N(C)CCN(C)C)cn2c1N(C)Cc1cc2ccccc2s1	i	i	?	16µM*
Cc1nc2ncccn2c1-c1csc(Nc2ccc(N(C)C)cc2)n1	0.012µM*	?	?	?
Cn1c(=O)c(=O)n(C)c2cc(NC(=O)c3cccc(F)c3)c(Cl)cc21	i	i	/	/
Cc1ccc(NC(=O)c2cc(N3C(=O)C=CC3=O)ccc2N2CCOCC2)cc1Cl	i	i	16µM*	-3%
SMILES	KB-3-1 cytotox	KB-V1 cytotox	HT1080 IDH1KD tx	HT1080-NT tox
COc1ccc(NC(=O)c2cccc(OC(=S)N3CCOCC3)c2)cc1	i	16µM*	-7%	-23%
CCOC(=O)c1c(C)[nH]c(C=O)c1Cc1cccc(Cl)c1	18µM*	15µM*	?	?
O=C(c1cccn2c(=O)c3ccccc3nc12)N1CCN(c2ccccn2)CC1	i	9.2µM*	5%	24%
CCOc1ccccc1NC(=O)c1oc2ccccc2c1NC(=O)C1CCCO1 (configuration not stated)	i	21µM*	9%	16%
C/C(=N\NC(=O)c1c([N+](=O)[O-])c(C)nn1C)c1ccc(NC(=O)C2CCCC2)cc1	0.46µM*	6.5µM*	0.33µM*	0.46µM*
COc1ccc(COc2cc(-c3cccc(OC)c3)nc3ccc(NC(=O)c4ccc(N(C)C)cc4)cc23)cc1	4.6µM*	i	6.5µM*	?
COc1ccccc1N1CCN(c2ccc([N+](=O)[O-])cc2Cl)CC1	16µM*	5.8µM*	?	?
COc1ccc(/C=N/Nc2cc(C)nc3ccccc23)cc1	15µM*	?	?	18µM*
COc1ccc(NC(=O)CCOc2ccc(C)cc2)cc1S(=O)(=O)N1CCOCC1	i	18µM*	-13%	1%
Cc1ccc(S(=O)(=O)N2CCC(C(=O)N3CCC[C@H]3C(=O)NCc3ccccc3)CC2)cc1	i	?	0%	-2%
O=C1c2ccc3c4c(ccc(c24)C(=O)N1CCCCO)C(=O)N(CCCCO)C3=O	3.7µM*	?	12µM*	23µM*
Cc1ccc(OCCC(=O)N2CCN(c3ccc(O)cc3)CC2)cc1	?	i	7.3µM*	?
CC(C)(C)OC(=O)NCCCCCc1cn([C@@H](CO)C(=O)NCCCCCCCCCCC(=O)N2CCN(C(=O)OC(C)(C)C)CC2)nn1	?	i	16µM*	16µM*
O=C(Nc1ccc(S(=O)(=O)N2CCOCC2)cc1)c1ccc([N+](=O)[O-])s1	5.2µM*	?	-3%	-2%
O=C(NNc1c2ccccc2nc2ccccc12)c1ccc(O)cc1O	i	i	?	?
Cc1ccc(NC2=C/C(=N/S(=O)(=O)c3cccs3)c3ccccc3C2=O)cc1	2.3µM*	?	4.1µM*	2.9µM*
O=C(OCC1CCCO1)c1ccc2c(c1)N(Cc1c(F)cccc1Cl)C(=O)c1ccccc1S2(=O)=O (configuration not stated)	i	i	/	/
Nc1ccc(NC(=O)c2cccc(C(=O)Nc3ccc(N)cc3Cl)c2)c(Cl)c1	?	?	16µM*	?
COc1ccccc1CNC(=O)CCn1cnc2ccccc2c1=O	i	?	/	/
O=C(Cc1csc(NC(=O)Nc2cccc(Cl)c2)n1)NC1CCCC1	?	i	-1%	1%
CCN(CC)S(=O)(=O)c1ccc2oc(C(=O)N3CCc4ccccc4C3)c(C)c2c1	?	9.2µM*	8%	6%
